Design in all cases: scale not given: direction of the effect not stated beside the values
Assay [1] concerns the target Protein translocase subunit SecA (Escherichia coli (strain K12)) (UniProt P10408). As to the kind of experiment: Assay to Identify E. coli SecA ATPase Inhibitors. As to conditions: 30 µM. Format: functional.
The target in assay [2] is T1, Ubiquitin-activating enzyme e1, putative (Leishmania donovani (strain BPK282A1)) (UniProt E9BSI1).
T1 sequence (whole entry): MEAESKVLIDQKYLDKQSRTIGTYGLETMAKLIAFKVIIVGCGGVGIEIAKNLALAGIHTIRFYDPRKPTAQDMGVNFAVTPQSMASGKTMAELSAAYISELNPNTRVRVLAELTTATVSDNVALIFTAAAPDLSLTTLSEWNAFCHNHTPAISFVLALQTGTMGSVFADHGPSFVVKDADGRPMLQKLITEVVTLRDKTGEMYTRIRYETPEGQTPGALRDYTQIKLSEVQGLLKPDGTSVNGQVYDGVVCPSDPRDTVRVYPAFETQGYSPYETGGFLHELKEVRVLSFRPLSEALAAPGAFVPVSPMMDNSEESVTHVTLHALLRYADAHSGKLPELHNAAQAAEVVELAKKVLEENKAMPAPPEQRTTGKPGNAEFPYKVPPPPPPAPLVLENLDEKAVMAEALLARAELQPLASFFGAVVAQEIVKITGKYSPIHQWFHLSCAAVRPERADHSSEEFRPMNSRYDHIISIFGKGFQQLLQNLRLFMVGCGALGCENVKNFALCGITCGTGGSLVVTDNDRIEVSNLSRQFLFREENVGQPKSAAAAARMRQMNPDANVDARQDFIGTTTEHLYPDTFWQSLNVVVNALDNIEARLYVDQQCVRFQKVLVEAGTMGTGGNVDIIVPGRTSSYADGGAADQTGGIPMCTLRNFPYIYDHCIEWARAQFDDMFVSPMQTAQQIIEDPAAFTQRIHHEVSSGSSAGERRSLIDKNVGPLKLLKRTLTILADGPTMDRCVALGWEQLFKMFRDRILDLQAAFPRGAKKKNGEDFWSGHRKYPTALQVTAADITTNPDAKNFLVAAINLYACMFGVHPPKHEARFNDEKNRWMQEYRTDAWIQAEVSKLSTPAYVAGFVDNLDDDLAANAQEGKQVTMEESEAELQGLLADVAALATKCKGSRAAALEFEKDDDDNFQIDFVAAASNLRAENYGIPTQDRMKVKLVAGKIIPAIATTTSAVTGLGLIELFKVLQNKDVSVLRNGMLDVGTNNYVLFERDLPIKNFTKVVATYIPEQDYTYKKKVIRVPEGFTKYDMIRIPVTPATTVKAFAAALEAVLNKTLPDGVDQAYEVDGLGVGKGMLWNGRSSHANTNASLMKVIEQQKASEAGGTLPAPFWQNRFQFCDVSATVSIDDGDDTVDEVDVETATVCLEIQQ
Description: Leishmania donovani Ubiquitin Activating Enzyme (LdE1). Format: functional. The following applies: 30 µM.

For assay [3], the target named is AMP-activated protein kinase, AMPK (Homo sapiens) (UniProt P54646+O43741+P54619+Q9UGJ0+Q9Y478+Q13131+Q9UGI9). As to the kind of experiment: AMP-dependent Kinase enzyme assay. An in vitro enzyme assay that detects ADP turnover that is directly proportional to AMPK activity. This uses naive AMPK that is activated during the assay with MK-8722. Format: functional. As to conditions: 30 µM.

In assay [4] the target is Sialic acid-binding Ig-like lectin 9 (Homo sapiens) (UniProt Q9Y336). As to the kind of experiment: Hs-Siglec9 ALPHAscreen SOP 20170721. The following applies: 10 µM.
For assay [5], the system named is Trypanosoma cruzi. As to the kind of experiment: Trypanosoma cruzi phosphomannomutase and mannose-1-phosphate guanylyltransferase assay. Format: functional. As to conditions: 10 µM.
In assay [6] the target is T2, Arginase-2, mitochondrial (Homo sapiens) (UniProt P78540).
T2 sequence (whole entry): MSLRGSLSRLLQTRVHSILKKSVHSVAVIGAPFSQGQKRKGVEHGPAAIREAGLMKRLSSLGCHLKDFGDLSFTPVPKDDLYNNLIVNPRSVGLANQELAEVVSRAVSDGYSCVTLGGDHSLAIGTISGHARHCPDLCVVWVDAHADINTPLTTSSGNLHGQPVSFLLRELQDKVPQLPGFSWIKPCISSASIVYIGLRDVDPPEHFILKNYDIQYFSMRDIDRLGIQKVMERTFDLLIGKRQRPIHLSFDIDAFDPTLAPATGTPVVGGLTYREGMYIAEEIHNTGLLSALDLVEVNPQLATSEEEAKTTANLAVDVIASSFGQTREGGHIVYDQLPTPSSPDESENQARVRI
Description: in vitro enzyme assay to detect the production of urea directly proportional to the activity of Arginase II. Note: in the data most compounds retested in dose-response had high values. Format: functional. The following applies: 33.3 µM.

The target of assay [7] is T3, Proteasome subunit beta (Trypanosoma cruzi) (UniProt O96673).
T3 sequence (whole entry): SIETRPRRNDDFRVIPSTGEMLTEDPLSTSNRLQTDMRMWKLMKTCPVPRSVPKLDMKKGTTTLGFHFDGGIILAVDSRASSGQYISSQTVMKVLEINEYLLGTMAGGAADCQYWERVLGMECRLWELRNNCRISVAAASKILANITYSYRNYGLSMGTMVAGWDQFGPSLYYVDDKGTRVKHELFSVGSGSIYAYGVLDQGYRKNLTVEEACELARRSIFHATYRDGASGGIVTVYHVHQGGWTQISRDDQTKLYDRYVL
As to the kind of experiment: Trypanosoma cruzi proteasome chymotrypsin-like activity (TcProtChymo) assay. Note: in the data most compounds retested in dose-response had high values. The class given is functional. The following applies: 9.37 µM.

The species named for assay [8] is Homo sapiens. Description: To identify inhibition of the IFN signalling (Jak-Stat) pathway via expression of an eGFP reporter gene under the control of an IFN-stimulated response element (ISRE) containing MxA promoter. Format: functional. The following applies: 30 µM. A general note: In a reporter assay the amount or activity of a reporter protein is the signal.

Assay [9] deals with T4, Tyrosyl-tRNA synthetase, putative (Trypanosoma cruzi (strain CL Brener)) (UniProt Q4DSP6).
T4 sequence (whole entry): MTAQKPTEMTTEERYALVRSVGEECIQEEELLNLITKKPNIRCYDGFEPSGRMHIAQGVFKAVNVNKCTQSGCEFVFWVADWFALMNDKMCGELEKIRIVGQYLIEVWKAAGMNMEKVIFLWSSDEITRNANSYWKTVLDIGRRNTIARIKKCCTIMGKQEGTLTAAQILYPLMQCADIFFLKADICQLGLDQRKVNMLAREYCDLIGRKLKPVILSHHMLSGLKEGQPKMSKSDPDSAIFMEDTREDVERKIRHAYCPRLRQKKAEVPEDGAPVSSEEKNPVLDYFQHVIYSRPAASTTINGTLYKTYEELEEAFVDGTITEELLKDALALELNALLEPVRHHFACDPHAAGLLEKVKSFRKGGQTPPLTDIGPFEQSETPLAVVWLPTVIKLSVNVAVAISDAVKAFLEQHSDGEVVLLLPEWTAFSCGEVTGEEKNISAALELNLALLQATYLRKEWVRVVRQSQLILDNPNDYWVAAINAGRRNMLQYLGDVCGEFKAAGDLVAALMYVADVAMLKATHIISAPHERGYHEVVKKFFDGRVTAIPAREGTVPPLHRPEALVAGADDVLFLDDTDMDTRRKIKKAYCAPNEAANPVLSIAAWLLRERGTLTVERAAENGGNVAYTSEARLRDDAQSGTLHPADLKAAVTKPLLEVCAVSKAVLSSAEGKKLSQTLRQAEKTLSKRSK
Description: Trypanosoma cruzi tyrosyl tRNA synthetase (TcYRS) _High Tyrosine SOP. Note: in the data most compounds retested in dose-response had high values. The class given is functional. The following applies: 30 µM.

Assay [10] has as its target T4, Tyrosyl-tRNA synthetase, putative (Trypanosoma cruzi (strain CL Brener)). Description: Trypanosoma cruzi tyrosyl tRNA synthetase (TcYRS) SOP. Format: functional. As to conditions: 30 µM.
Assay [11] deals with Chromo domain-containing protein 1 (Saccharomyces cerevisiae (strain ATCC 204508 / S288c) (Baker's yeast)) (UniProt P32657). Description: ScCHD-1 Enzyme Inhibition Assay. Note: in the data most compounds retested in dose-response had high values. The following applies: 30 µM. Format: functional.

The results in this text go back to ChEMBL document CHEMBL3988442, “University of Dundee, Small-Polar-MMV Screening Library” (2021).

For some of these results: Results with a measured potency or affinity are listed apart.

Chain of Protein translocase subunit SecA (Escherichia coli (strain K12)) (P10408 whole entry): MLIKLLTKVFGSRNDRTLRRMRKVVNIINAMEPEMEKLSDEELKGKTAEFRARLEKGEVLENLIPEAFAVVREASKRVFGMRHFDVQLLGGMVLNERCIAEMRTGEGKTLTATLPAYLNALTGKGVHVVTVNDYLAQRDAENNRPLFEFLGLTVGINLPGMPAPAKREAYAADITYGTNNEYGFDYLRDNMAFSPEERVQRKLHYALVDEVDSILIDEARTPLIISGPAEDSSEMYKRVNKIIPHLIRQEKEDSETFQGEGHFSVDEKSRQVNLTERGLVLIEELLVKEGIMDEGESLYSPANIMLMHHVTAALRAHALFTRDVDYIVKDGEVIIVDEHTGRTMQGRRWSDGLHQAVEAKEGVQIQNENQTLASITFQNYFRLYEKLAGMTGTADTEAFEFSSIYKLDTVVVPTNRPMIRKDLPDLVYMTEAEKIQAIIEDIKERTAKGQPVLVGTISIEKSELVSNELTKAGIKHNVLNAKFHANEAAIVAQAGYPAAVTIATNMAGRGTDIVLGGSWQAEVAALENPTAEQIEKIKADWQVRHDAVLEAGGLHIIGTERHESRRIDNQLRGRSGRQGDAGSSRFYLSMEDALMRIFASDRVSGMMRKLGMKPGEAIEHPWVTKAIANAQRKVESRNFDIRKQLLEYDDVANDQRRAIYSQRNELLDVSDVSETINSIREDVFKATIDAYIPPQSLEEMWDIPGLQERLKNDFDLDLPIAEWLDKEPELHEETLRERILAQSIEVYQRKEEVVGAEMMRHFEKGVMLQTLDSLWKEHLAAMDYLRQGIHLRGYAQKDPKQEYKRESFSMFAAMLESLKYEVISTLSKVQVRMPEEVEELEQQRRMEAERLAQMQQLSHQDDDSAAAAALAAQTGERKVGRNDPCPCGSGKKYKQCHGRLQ
Chain of Chromo domain-containing protein 1 (Saccharomyces cerevisiae (strain ATCC 204508 / S288c) (Baker's yeast)) (P32657 whole entry, the tested form may be a part): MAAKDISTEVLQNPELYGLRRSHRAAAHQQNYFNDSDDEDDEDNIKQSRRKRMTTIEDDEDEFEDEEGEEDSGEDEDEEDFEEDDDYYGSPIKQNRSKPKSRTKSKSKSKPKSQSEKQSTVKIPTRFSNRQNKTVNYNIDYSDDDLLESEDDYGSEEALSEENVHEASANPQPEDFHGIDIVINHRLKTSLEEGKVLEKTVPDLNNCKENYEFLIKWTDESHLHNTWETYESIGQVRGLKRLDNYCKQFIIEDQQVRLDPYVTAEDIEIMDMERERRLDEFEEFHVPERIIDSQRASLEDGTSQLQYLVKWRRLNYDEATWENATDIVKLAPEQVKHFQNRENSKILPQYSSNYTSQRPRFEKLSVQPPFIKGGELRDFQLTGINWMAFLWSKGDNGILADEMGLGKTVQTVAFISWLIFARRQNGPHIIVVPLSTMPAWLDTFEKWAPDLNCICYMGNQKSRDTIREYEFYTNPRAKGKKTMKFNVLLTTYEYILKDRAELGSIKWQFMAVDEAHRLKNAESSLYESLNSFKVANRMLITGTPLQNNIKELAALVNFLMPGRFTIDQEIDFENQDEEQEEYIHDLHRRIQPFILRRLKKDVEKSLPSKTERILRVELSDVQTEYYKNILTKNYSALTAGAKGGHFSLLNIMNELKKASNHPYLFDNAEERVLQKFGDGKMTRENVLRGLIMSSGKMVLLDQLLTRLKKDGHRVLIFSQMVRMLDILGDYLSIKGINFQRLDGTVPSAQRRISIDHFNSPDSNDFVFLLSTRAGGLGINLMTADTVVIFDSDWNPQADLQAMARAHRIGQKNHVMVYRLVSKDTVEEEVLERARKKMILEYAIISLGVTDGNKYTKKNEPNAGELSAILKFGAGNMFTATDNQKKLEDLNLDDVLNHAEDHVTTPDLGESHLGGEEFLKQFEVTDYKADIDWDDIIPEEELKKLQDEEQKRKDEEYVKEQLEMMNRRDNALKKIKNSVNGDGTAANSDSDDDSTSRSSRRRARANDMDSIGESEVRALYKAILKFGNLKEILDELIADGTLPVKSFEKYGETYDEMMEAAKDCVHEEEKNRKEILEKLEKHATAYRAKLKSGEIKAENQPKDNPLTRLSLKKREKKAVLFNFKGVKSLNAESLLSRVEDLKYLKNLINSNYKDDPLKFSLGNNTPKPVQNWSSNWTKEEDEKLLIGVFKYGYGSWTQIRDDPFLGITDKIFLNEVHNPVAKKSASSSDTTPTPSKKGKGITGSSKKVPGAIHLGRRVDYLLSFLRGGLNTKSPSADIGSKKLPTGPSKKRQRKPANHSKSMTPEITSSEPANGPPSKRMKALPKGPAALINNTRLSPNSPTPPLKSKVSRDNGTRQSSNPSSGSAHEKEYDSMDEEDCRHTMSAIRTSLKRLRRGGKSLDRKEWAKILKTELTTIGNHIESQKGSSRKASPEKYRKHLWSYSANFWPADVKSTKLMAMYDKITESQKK
Chain of Sialic acid-binding Ig-like lectin 9 (Homo sapiens) (Q9Y336 whole entry): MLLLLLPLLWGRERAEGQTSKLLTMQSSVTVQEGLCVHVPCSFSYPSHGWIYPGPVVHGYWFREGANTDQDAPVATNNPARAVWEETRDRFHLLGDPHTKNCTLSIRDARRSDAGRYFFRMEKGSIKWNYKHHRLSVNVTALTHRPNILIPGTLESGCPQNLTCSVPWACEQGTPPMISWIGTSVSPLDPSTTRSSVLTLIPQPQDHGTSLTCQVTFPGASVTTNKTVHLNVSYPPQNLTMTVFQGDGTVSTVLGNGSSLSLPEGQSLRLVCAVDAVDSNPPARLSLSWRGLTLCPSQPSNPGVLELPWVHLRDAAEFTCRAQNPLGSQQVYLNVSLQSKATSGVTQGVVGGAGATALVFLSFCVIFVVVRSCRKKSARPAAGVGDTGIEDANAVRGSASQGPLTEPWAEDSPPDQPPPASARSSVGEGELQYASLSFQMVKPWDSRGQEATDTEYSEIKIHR

`CN(C)C(CNC(=O)c1cc2c([nH]c1=O)CCCC2=O)c1ccsc1` (stereo unspecified): the Percent Effect in assay [1] was -5.23%; in [2], 16.2%; in [3], -3.65%; in assay [4], 17.4%; in assay [5] it was 4.55%; in assay [6] it was -0.554%. For the same compound, the Percent Effect was 2.51% in assay [7]; 1.27% in assay [8]; 5.94% in [9]; 18.3% in assay [10]; 45% in [11].
In the case of `CN(C)C(=O)N1C[C@@H]2CC[C@H](C1)N(C(=O)CCCn1cncn1)C2`, the Percent Effect was -2.38% in [1]; 2.7% in assay [2]; 0.473% in assay [3]; 0.611% in [4]; 1.74% in assay [5]; 1.43% in assay [6]. For the same compound, the Percent Effect in assay [7] is 19%; in [8] it was -5.66%; in [9], 8.99%; in assay [10], 21.9%; in assay [11], -3.6%.
Consider `COc1ccc(C(CO)NC(=O)Nc2cccc(C#N)c2)cc1` (stereo unspecified), for which the Percent Effect in assay [1] was -1.84%; in assay [2], 16.2%; in assay [3], -2.87%; in assay [4], 19.4%; in assay [5], 3.86%; in [6], -0.952%. The Percent Effect is 15.3% in assay [7]; 8.24% in assay [8]; 7.94% in [9]; 17.1% in [10]; -9.96% in assay [11].
`Cc1ccoc1C(=O)N1CC[C@H]2O[C@@H](C)C[C@H]2C1`: the Percent Effect was -5.4% in [1]; 21.3% in [2]; -6.43% in [3]; 2.33% in assay [4]; 5.6% in [5]; -45.3% in assay [6]. Further, the Percent Effect in assay [7] is 9.06%; in [8] it was 2.95%; in assay [9], 8.33%; in [10] it was 22.5%; in assay [11] it was -8.54%.
On to `Cn1cnnc1CNC(=O)Nc1cc(C(F)(F)F)c[nH]c1=O`, for which the Percent Effect was -4.28% in assay [1]; 7.89% in assay [2]; -0.726% in [3]; 8.28% in assay [4]; 1.5% in assay [5]; -0.383% in assay [6]. Besides, the Percent Effect in assay [7] is 3.84%; in assay [8], 2.52%; in assay [9], 2.45%; in assay [10], 7.32%; in [11], -7.82%.
Take `CC(C)c1ncc2c(n1)CN(Cc1cccc(OCC(N)=O)c1)CC2`: the Percent Effect in assay [1] was -3.71%; in assay [2], 10.5%; in [3], -32.8%; in assay [4], 10.8%; in assay [5] it was 2.44%; in assay [6], 4.6%. In addition, the Percent Effect in assay [7] was -1%; in assay [8], -8.11%; in assay [9] it was 8.33%; in assay [10] it was 0%; in assay [11], 4.59%.
Consider `O=C([C@H]1CCCO1)N1CC[C@H](O)[C@@H]1Cc1ccncc1`, for which the Percent Effect was -0.613% in assay [1]; 5.2% in assay [2]; 0.39% in assay [3]; 3.47% in assay [4]; -2.07% in [5]; 8.39% in assay [6]. Further, the Percent Effect in assay [7] was -1.57%; in assay [8], -7.18%; in [9], 4.23%; in assay [10], 1.28%; in [11] it was -0.313%.
Consider `COc1ccc(F)cc1S(=O)(=O)NCC(c1cccn1C)N(C)C` (stereo unspecified), for which the Percent Effect in assay [1] is -3.57%; in assay [2] it was 8.22%; in [3], -1.87%; in [4] it was -2.56%; in [5] it was 0.196%; in assay [6] it was 3.64%. The Percent Effect in [7] is 11.5%; in assay [8], 7.4%; in [9], 7.53%; in assay [10], 20%; in assay [11], -6.57%.
Consider `CCn1c(C(=O)N2CCN(C(=O)COC)CC2)cc2ccccc21`, for which the Percent Effect in [1] is -10.4%; in assay [2], 13%; in [3] it was -4.96%; in [4], 23.8%; in [5], 11.4%; in [6] it was 2.49%. Also, the Percent Effect in assay [7] is -0.169%; in assay [8] it was 10.3%; in [9], 7.77%; in [10] it was 21.9%; in assay [11], -12.3%.
`O=C(CCc1ccccc1)NCC1CCN(Cc2ccsc2)CC1`: the Percent Effect in assay [1] was -2.4%; in assay [2] it was 13%; in assay [3], 4.5%; in assay [4] it was -9.22%; in assay [5], -5.62%; in assay [6] it was 7.1%. The Percent Effect in assay [7] was 15.3%; in assay [8], 20.5%; in assay [9], 2.12%; in assay [10] it was 8.97%; in assay [11], -8.15%.
In the case of `Cc1cnc(CN2CCOC(CNc3cccnn3)C2)cn1` (stereo unspecified), the Percent Effect in [1] is 0.476%; in [2], -7.79%; in assay [3], -0.781%; in assay [4], 0.564%; in assay [5] it was -6.74%; in assay [6] it was 8.54%. Also, the Percent Effect is 0.676% in assay [7]; 17.9% in assay [8]; 0.971% in [9]; -2.44% in [10]; -5.93% in assay [11].
